Shown are actives, neighbours in structure and some others; about 10% of the full set was active somewhere.
3T3 cytotox: cytotoxic compounds in NIH 3T3 cells. NIH 3T3 viability, CellTiter-Glo ATP luminescence, 48-72 h. Potency, µM (titrated, usually from 96.7 µM), for the others: top-dose activity change, negative = cytotoxicity, most hits filed as inhibitors. hit rate 4.3% among 94,000; further: nearly all actives have a fitted effect of over 55% in size
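NIH 3T3 cells at 400 cells/well received 23 nL of compound by pintool and were incubated 48 or 72 h at 37 °C. Viability was read as ATP-coupled CellTiter-Glo luminescence.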
HEK293 tox: cytotoxic compounds in HEK 293 cells; HEK 293 viability, ATP luminescence (CellTiter-Glo), 48-72 h; Potency, µM (top dose mostly 115 µM), for inactives: at the top dose activity change, negative = cytotoxicity, most hits filed as inhibitors; hit rate 6.6% among 94,000; further: nearly all actives have a fitted effect of over 60% in size
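CellTiter-Glo luminescence (cellular ATP) was read after 48 or 72 hr of compound exposure at 37 degree Celsius. Cells were HEK 293 plated at 250 cells/well.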
NPR1 antag: human Npr1 receptor antagonism. P16066. HEK293 hNpr1 GloSensor cGMP, ANP-stimulated luminescence. Potency, µM (titrated, usually from 46.3 µM), inactives show at the top dose activity change, negative = inhibition, usual class: inhibitors. hit rate 1.6% among 76,000. AID 1347048; calls by dose curve; further: nearly all actives have a fitted effect of over 60% in size
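HEK293 cells stably expressing human Npr1 and cGMP GloSensor pGS-40F, loaded 2 h with 2% GloSensor reagent, given compound 30 min at room temperature. Luminescence read before and 20 min after 0.1 nM hNppA.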
Luciferase inh: inhibitors of firefly (Photinus pyralis) luciferase; purified P. pyralis luciferase, luminescence, biochemical; Potency, µM (top dose mostly 115 µM), usual class: inhibitors; hit rate 2.5% among 76,000; AID 1347043; further: nearly all actives have a fitted effect of over 65% in size
Target sequence (P08659 whole entry, looked up): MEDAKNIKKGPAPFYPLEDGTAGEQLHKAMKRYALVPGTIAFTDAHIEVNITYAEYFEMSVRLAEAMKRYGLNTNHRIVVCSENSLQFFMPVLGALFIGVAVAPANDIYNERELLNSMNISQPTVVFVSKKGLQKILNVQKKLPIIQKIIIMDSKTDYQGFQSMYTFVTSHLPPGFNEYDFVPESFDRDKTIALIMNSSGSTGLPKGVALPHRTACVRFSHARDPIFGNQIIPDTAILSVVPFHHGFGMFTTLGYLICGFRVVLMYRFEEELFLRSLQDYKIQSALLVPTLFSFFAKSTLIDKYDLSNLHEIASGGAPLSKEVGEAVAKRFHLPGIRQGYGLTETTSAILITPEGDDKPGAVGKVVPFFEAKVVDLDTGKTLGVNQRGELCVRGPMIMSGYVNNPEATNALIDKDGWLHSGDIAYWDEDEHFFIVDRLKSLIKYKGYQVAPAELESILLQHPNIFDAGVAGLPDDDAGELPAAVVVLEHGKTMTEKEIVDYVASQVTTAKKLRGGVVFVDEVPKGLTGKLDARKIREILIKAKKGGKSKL
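Luminescence read by CCD imaging after purified firefly luciferase (10nM final) was added to substrate buffer holding 10uM D-luciferin and 10uM ATP, pH 7.5, pre-dosed with compound.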
GPT2 inh: inhibitors of human GPT2 alanine aminotransferase | Q8TD30 | Recombinant GPT2, coupled pyruvate oxidase/HRP Amplex Red fluorescence | Potency, µM (titrated, usually from 57.7 µM), without a hit: at the top dose activity change, negative = inhibition, usual class: inhibitors | hit rate 0.25% among 100,000 | AID 1671188; further: nearly all actives have a fitted effect of over 60% in size
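Inhibition is scored from Amplex Red fluorescence generated when pyruvate oxidase and HRP act on pyruvate released by GPT2. Reactions contain 10ng/uL enzyme, 250uM a-KG and 2mM L-alanine and run 30 min at room temperature.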
The depositor's hits bear a star; [ ] = dose if it differs, or a comment. Unless noted, the call rests on the fitted dose curve; in most records, active means well fitted curve in the direction sought with a large enough effect; inconclusive means small, poorly fitted or top-dose-only effect, or another doubt; inactive means no such curve, though single readings can be large; an effect the other way counts as inactive or inconclusive. On the % scale 0 is the no-effect control and ±100 the full control effect; potency means the concentration at half of the fitted maximal effect.

O=C(c1ccccc1F)N1CCn2c(nnc2C2CCNCC2)C1 was read as 3T3 cytotox 28.2µM*, HEK293 tox 3.9% and GPT2 inh inactive.
`COC(=O)[C@@H]1Cc2c([nH]c3ccccc23)[C@H]2C[C@@H](NCCNC(C)=O)C[C@@H](c3ccccc3)N21` gave 3T3 cytotox 79.4µM*, HEK293 tox inconclusive, NPR1 antag -3.6%, Luciferase inh inconclusive and GPT2 inh -3.5%.
For Cc1ccc(F)c(NC(=O)[C@@H]2COCC(=O)N2Cc2ccc(F)cc2)c1 the results were 3T3 cytotox -6.8%, HEK293 tox -13.3%, NPR1 antag -1.7%, Luciferase inh inactive and GPT2 inh -3.5%.
COCC(=O)N1CCN(CCCn2nc3n(c2=O)CCCC3)CC1 was read as 3T3 cytotox -9.8% and HEK293 tox inactive.
Screening COc1ccc(Cl)cc1-c1ccc2c(c1)C(=O)N1CCN(C(=O)C3CCCCC3)C[C@@H]1C(=O)N2 returned 3T3 cytotox 44.7µM*, HEK293 tox inconclusive, NPR1 antag 1.9%, Luciferase inh inactive and GPT2 inh 3.3%.
COc1ccc(C(=O)N2C[C@@H]3CCCN4CCC[C@@H]([C@H]34)[C@H]2CCCC(=O)NCc2ccccc2)cc1 was read as 3T3 cytotox -11.7%, HEK293 tox -10.1%, NPR1 antag 0.2%, Luciferase inh inactive and GPT2 inh inactive.
`COc1ccc(-c2c(C(=O)NCc3ccc(F)c(F)c3)nc3sccn23)cc1` gave 3T3 cytotox inconclusive, HEK293 tox inconclusive and GPT2 inh -0.8%.
`O=C1Nc2ccc(-c3cccc(C(F)(F)F)c3)cc2C(=O)N2CCN(C(=O)C3CCCC3)C[C@@H]12` gave 3T3 cytotox inconclusive, HEK293 tox 39.8µM*, NPR1 antag -2.7%, Luciferase inh inactive and GPT2 inh -14.0%.
For Cc1ccc(CNC(=O)N2CC[C@@H]3C(=O)NCCCCCCN(Cc4ccncc4)[C@@H]3C2)cc1 the results were 3T3 cytotox -28.7%, HEK293 tox -2.7%, NPR1 antag 2.2%, Luciferase inh inactive and GPT2 inh inactive.
CCN(CC)Cc1ccc2cc(COC(=O)Nc3ccc(C(=O)NO)cc3)ccc2c1 was read as GPT2 inh 15.3µM*.
CCCOc1ccccc1C(C)Nc1nc(-c2cccnc2)nc2c1CNC2 (centres undefined) was read as 3T3 cytotox inconclusive, HEK293 tox 79.4µM*, NPR1 antag -29.0%, Luciferase inh inactive and GPT2 inh -4.6%.
For COc1ccccc1CNC(=O)C[C@@H]1c2nc(-c3cccnc3)sc2C[C@@H]2[C@](C)(CO)[C@H](O)CC[C@]21C the results were 3T3 cytotox 79.4µM*, HEK293 tox inconclusive, NPR1 antag -10.0%, Luciferase inh inactive and GPT2 inh 1.7%.
CC(NC(=O)c1ccc(N2CC(=O)NC2=O)cc1)c1cn2ncsc2n1 (centres undefined) was read as 3T3 cytotox -14.3%, HEK293 tox 0.2%, NPR1 antag 4.8%, Luciferase inh inactive and GPT2 inh -9.6%.
Clc1ccccc1CNC[C@H]1Cn2cc(-c3ccccc3)nc2CO1 was read as 3T3 cytotox inconclusive, HEK293 tox 100µM*, NPR1 antag -17.4%[70.6 µM], Luciferase inh 56.2µM* and GPT2 inh -6.6%[88.5 µM].
`Cc1ccccc1NC(=O)Cn1c(C)cc2nc3n(c(=O)c21)CCCCC3` gave 3T3 cytotox -8.6%, HEK293 tox -9.6%, NPR1 antag 0.2%, Luciferase inh inactive and GPT2 inh 2.5%.
Screening CCC(=O)N1CCc2c(sc3ncnc(N(C)Cc4ccccc4)c23)C1 returned 3T3 cytotox inconclusive, HEK293 tox inconclusive, NPR1 antag -4.6%, Luciferase inh inactive and GPT2 inh inactive.
C[S+](=O)([O-])Nc1cccc(Nc2ncc(-c3cccc(F)c3)c3c2OCC3)c1 was read as 3T3 cytotox 31.6µM*, HEK293 tox inconclusive, NPR1 antag -28.0%[70.6 µM], Luciferase inh inactive and GPT2 inh 2.4%[88.5 µM].
CCn1cc(CN2CCC(N3C(=O)C4(CCCCC4)C3c3ccccc3)CC2)cn1 (centres undefined) was read as 3T3 cytotox -6.2%, HEK293 tox inconclusive, NPR1 antag 13.3%, Luciferase inh inactive and GPT2 inh inactive.
Screening COc1ccccc1N1CCN(C(=O)C[C@@H]2C[C@@H](C(C)C)[C@H](CC#N)C=C2C)CC1 returned 3T3 cytotox inconclusive, HEK293 tox 35.5µM*, NPR1 antag -18.5%[70.6 µM], Luciferase inh inactive and GPT2 inh -3.6%[88.5 µM].
O=C1CC(c2ccccc2)N(C(=O)CNC(=O)C2(c3ccccc3)CC2)CCCCCCN1 (centres undefined) was read as 3T3 cytotox -10.1%, HEK293 tox 2.4%, NPR1 antag 6.4%, Luciferase inh inactive and GPT2 inh 3.4%.
Screening COc1ccccc1C(=O)N1CC(Oc2ccc(F)cc2C)C1 returned 3T3 cytotox inconclusive, HEK293 tox 70.8µM*, NPR1 antag 15.3%[70.6 µM], Luciferase inh inactive and GPT2 inh 2.1%[88.5 µM].
Screening Cc1ccc(-c2nc(C)c(C(=O)Nc3ccc4c(c3)C(=O)N3CCC[C@H]3C(=O)N4)s2)cc1 returned 3T3 cytotox -10.5%, HEK293 tox inconclusive, NPR1 antag -7.1%, Luciferase inh 28.2µM* and GPT2 inh 1.4%.
`O=c1[nH]c(C2CCN(Cc3ccc(Cl)cc3)CC2)nc2ccc(F)cc12` gave 3T3 cytotox -12.6%, HEK293 tox -2.8%, NPR1 antag -19.3%, Luciferase inh inactive and GPT2 inh 4.1%.
`CCCN1Cc2ccccc2NC(=O)C12CCNC2` (centres undefined) gave 3T3 cytotox inactive, HEK293 tox inactive and GPT2 inh inactive.
`CN(C)CCNC(=O)C[C@@H]1CCNC[C@@H]1Cc1cc(CN(C)Cc2ccccc2)on1` gave 3T3 cytotox -3.4%[174 µM], HEK293 tox -2.6%[172 µM], NPR1 antag -0.3%[70.6 µM], Luciferase inh inactive and GPT2 inh 3.4%[88.5 µM].
For CC1=C[C@@H](CNS(=O)(=O)c2ccc(F)cc2)[C@H](C(C)C)C[C@H]1CC(=O)NCCN(C)C the results were 3T3 cytotox 39.8µM*, HEK293 tox inconclusive, NPR1 antag -0.5%, Luciferase inh inactive and GPT2 inh -7.3%.
For c1ccc2c(c1)COC1(CCN(CC3CC3)C1)CN2CC1CC1 (centres undefined) the results were 3T3 cytotox inconclusive, HEK293 tox -32.2% and GPT2 inh inactive.
`CC(=O)NC1(C)CCN(Cc2cccc(-c3ccc4c(c3)OCCN4C)c2)C1` (centres undefined) gave 3T3 cytotox 89.1µM*, HEK293 tox inconclusive, NPR1 antag inconclusive, Luciferase inh 22.4µM* and GPT2 inh -19.2%[88.5 µM].
Screening COCCn1c(=O)c2c(n1Cc1ccccc1)CN(Cc1cncc(OC)c1)CC2 returned 3T3 cytotox inconclusive, HEK293 tox inactive, NPR1 antag -0.6%[70.6 µM], Luciferase inh inactive and GPT2 inh -5.6%[88.5 µM].

Source: PubChem BioAssay (National Center for Advancing Translational Sciences (NCATS))
